# Screening data as filed in PubChem.
# Giardia kill = Giardia lamblia killing | 340,000 tested, 0.15% active | AID 540267 | Giardia lamblia trophozoite viability | activity change, % at 7.66 µM, hits read low; in the data active = activity change below about -80%; inconclusive = between about -30% and that limit;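 note: parasites exposed to compound for two days anaerobically before the ATP read; % is set by controls: 0 for no effect and ±100 for the full control effect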
#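 Anaerobic 48 hrs incubation at 37 deg C of 100 trophozoites/well with test compounds; ATPLite 1-Step luminescence, 15-30 min RT, reports cellular ATP as viability.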
# TGFb SMAD3 inh = inhibitors of TGF-b signaling | AID 588855 | HepG2 CAGA-GFP TGF-b/SMAD3 reporter, GFP fluorescence, 18 h; TGF-beta stimulated, 500 pg/mL final | 410,000 tested, 1.2% active | Potency, µM (titrated, usually from 46.1 µM), for the others: at the top dose activity, negative = inhibition, hits mostly inhibitors; note: potency is the fitted concentration of half-maximal effect; % is set by controls: 0 for no effect and ±100 for the full control effect; nearly all actives have a fitted effect of over 65% in size
#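 First, reporter cells (HEPG2 CAGA-GFP) rested 2 h at 37 degrees C. Next, compounds were pinned in and TGF-beta added to 500 pg/mL final. After 18 h, GFP was imaged per cell and summed per well.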
# ATXN2 expr inh = reduces ATXN2 reporter expression in HEK-293 cells. HEK-293 ATXN2-luciferase reporter, luminescence, 24 h. Potency, µM (series often up to 57 µM), without a hit: at the highest dose activity change, negative = inhibition, hits mostly inhibitors. 360,000 tested, 0.72% active; note: potency is the fitted concentration of half-maximal effect; % is set by controls: 0 for no effect and ±100 for the full control effect; nearly all actives have a fitted effect of over 55% in size
#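 qHTS (up to 57 uM final) was run with 24 h compound exposure of reporter cells at 37 °C. Each well was multiplexed: SteadyGlo luminescence measured ATXN2-luciferase expression after a fluorogenic Gly-Phe-AFC viability readout (25 uM final).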
# HepG2 viability = HepG2 cytotoxicity, counter-screen for TGF-b inhibitors; HepG2 CAGA-GFP viability, ATP luminescence, 18 h; Potency, µM (titrated, usually from 46.1 µM), for inactives: at the top dose activity change, negative = cytotoxicity, actives largely listed as cytotoxic; 410,000 tested, 0.76% active; AID 588856; note: potency is the fitted concentration of half-maximal effect
#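 CellTiter-Glo luminescence gave cytotoxicity after 18 hours at 37 degrees C. The cells were HepG2 CAGA-GFP in 1% FBS DMEM, stimulated with 500 pg/mL TGF-beta after compound addition. %Activity was normalised to no-cell wells (complete cell-killing) and DMSO (no toxicity), and curves were fitted and classified.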
# ATXN viability = reduces viability in counter-screen for ATXN expression inhibitors; Potency, µM (highest dose often 56.7 µM), most hits filed as cytotoxic; AID 651635; S2 cells (HEK-293 line with an ATXN2-luciferase reporter) viability, CellTiter-Fluor protease fluorescence, 24 h; 400,000 tested, 0.49% active; note: potency is the fitted concentration of half-maximal effect; nearly all actives have a fitted effect of over 40% in size
# uPA generation = blocks generation of uPA at the cell surface; cell surface uPA generation assay, qHTS; 330,000 tested, 0.31% active; AID 540303; Potency, µM (doses to about 38.3 µM), inactives show top-dose activity change, negative = inhibition, usual class: inhibitors; active = well fitted inhibition curve with a large enough effect; inconclusive = small, poorly fitted or top-dose-only effect; inactive = no such curve, though single readings can be large or run the other way; tested in mouse RAW 264.7 cells; note: potency is the fitted concentration of half-maximal effect; % is set by controls: 0 for no effect and ±100 for the full control effect; nearly all actives have a fitted effect of over 55% in size
# The depositor's hits bear a star; i = inactive; ? = inconclusive; · = no result given; ! = repeats disagree; [ ] = another dose, or the depositor's remark. Sampled rows, rich in hits. Any-hit rate of the full collection: about 2.6%. Unless noted, calls come from the whole dose curve; as a rule, active = well fitted curve in the direction sought with a large enough effect; inconclusive = small, poorly fitted or top-dose-only effect, or another doubt; inactive = no such curve, though single readings can be large; an effect the other way counts as inactive or inconclusive.
SMILES,Giardia kill,TGFb SMAD3 inh,ATXN2 expr inh,HepG2 viability,ATXN viability,uPA generation
Cc1cccc(-n2nc([N+](=O)[O-])c(N3CCN(C(=O)c4ccco4)CC3)[n+]2[O-])c1,?,0%,12%,-24%,?,0%
CCCN(CCC)CCNC(=O)c1cc2c(-c3ccc(Cl)cc3)nn(C)c2s1,12,-11%,?,-14%,?,-3%
COc1cc(C2C(C(=O)Nc3ccccc3C)=C(C)Nc3nc(SCc4cc(C)ccc4C)nn32)ccc1O (stereo not drawn),9,10µM*,·,7.1µM*,·,·
COc1cc(/C=N/NC(=O)c2cccc(N3CCCC3=O)c2)ccc1O,-3,6%,42%,8%,i,-1%
CCCCCCCCCCCCCC(=O)N[C@H](CO)[C@H](O)c1ccc([N+](=O)[O-])cc1,·,·,10%,·,·,·
O=C(/C=C/c1ccccc1)NC(NC(=S)Nc1cccc(Cl)c1)C(Cl)(Cl)Cl (stereo not drawn),-11,16µM*,?,10µM*,?,-9%
Cn1cnc([N+](=O)[O-])c1S(=O)(=O)c1ccc(Cl)cc1,0,11µM*,?,18µM*,?,-16%
COc1cc(=O)n2c(c1C(=O)N(C)Cc1nonc1C)CCN(Cc1ccccc1F)CC2,·,·,·,·,i,·
c1ccc(-c2noc(-c3ccc4c(c3)OCO4)n2)nc1,?,-10%,?,1.6µM*,i,?
CCN(CC)c1ccc(/C=C/C2=C3C=CC=CC3NC=C2)cc1 (stereo not drawn),·,82%,·,-26%,·,·
CCS(=O)(=O)c1cccc(-c2cc(C(=O)NC3CCN(C)CC3)c(C)c3[nH]c4ncc(C)cc4c23)c1,·,·,1.9µM*,·,·,·
CN1CCN(CCCNC(=O)c2ccc3c(Cl)c4c(nc3c2)CCCC4)CC1,-28,11µM*,·,-44%,i,11µM*
OC(CNCCc1ccc(Cl)cc1)COc1cc(Cl)ccc1Cl (stereo not drawn),-19,16µM*,?,-105%,?,-13%
CCC(C)(C)c1ccc(OCCCC[n+]2ccc(C)cc2)c(C(C)(C)CC)c1,57,16µM*,20µM*,13µM*,?,?
Cc1cc(NC(=O)c2cncc(Br)c2)ccc1NC(=O)c1cc2ccccc2o1,-18,-14%,?,-24%,16µM*,6%
Cc1cc(OCC(=O)Nc2cccc(-c3nc4ccccc4o3)c2C)cc(C)c1Cl,·,0%,·,-23%,·,·
Fc1ccc(-c2nnc(NC3=NCCCCC3)o2)cc1,?,5%,4µM*,13µM*,i,-10%
CN(C(=O)c1ccc(OCC=C(c2ccccc2)c2ccccc2)cc1)c1ccccc1I,-24,-22%,·,-14%,·,·
COc1ccc(/C=N/NC(=O)c2ccc(Cn3cc([N+](=O)[O-])cn3)o2)cc1O,5,34%,7%,4%,i,1%
CC[C@H](C)Cc1cn([C@@H](CCCN=C(NC(=O)OC(C)(C)C)NC(=O)OC(C)(C)C)C(=O)NCCCCCCCCCCC(=O)N2CCN(C(=O)OC(C)(C)C)CC2)nn1,28,?,?,-35%,18µM*,?
CC(C)(C)c1ccc(C(=O)CCCCl)cc1,·,·,59%,·,i,·
Fc1ccc2[nH]c3c(NCc4ccco4)ncnc3c2c1,-11,?,·,-46%,·,·
Cc1ccc2nc(-c3ccccc3)c(Cc3cccc(Cl)c3)n2c1,·,14µM*,-25%,-50%,?,·
Cc1cc(C=c2sc3nc4ccccc4n3c2=O)c(C)n1-c1ccccc1,·,·,0.24µM*,·,·,·
Cc1cccc(C(=O)Nc2ccc(C(=O)OCc3cc(=O)n4c5c(sc4n3)CCCC5)cc2)c1,·,?,·,-56%,·,·
SMILES,Giardia kill,TGFb SMAD3 inh,ATXN2 expr inh,HepG2 viability,ATXN viability,uPA generation
Cc1ccc(S(=O)(=O)N2CCN(c3nc(-c4ncco4)nc4ccccc34)CC2)cc1,-28,·,·,·,·,·
CC(C)CC(=NNC(=O)c1ccncc1)c1cc(Cl)ccc1O,10,-1%,2.8µM*,7.1µM*,?,-9%
Cc1onc(-c2ccccc2)c1C(=O)N[C@@H]1C(=O)N2[C@@H](C(=O)O)C(C)(C)S[C@@H]12,·,·,5%,·,i,·
O=C(Nc1cccnc1)c1ccc([N+](=O)[O-])o1,-86*,?,1%,-83%,i,?
COc1ccc(-c2cc(C(F)F)n3ncc(C(=O)N4CCCCC4)c3n2)cc1,5,-16%,-17%,0%,i,-11%
CCCCCCN1C[C@@H](O)[C@H](n2cc(C3CC3)nn2)C[C@@H]1c1ccc(OC)cc1,·,-1%,5%,-18%,i,·
Cc1oc2c(c1C(=O)c1ccccc1)C(=O)C(=O)c1ccccc1-2,-1,?,3.5µM*,4.5µM*,·,-11%
COC1=C(Nc2ccc(OC)cc2)C(=O)c2ccccc2C1=O,15,16µM*,3%,-58%,?,-4%
COc1[nH]c(/N=C/c2ccco2)c(C#N)c1C#N,-23,7%,·,-13%,·,·
C[C@@H]1CN([C@@H](C)CO)C(=O)CCCn2cc(nn2)CO[C@H]1CN(C)C(=O)Oc1ccccc1,·,2%,10%,-2%,i,·
CCCCCC(=O)N/N=C/c1ccc([N+](=O)[O-])o1,-103*,?,-26%,10µM*,i,·
C#CCN(C[C@@H]1[C@@H](OC(=O)Nc2cccs2)[C@@H](OC(=O)Nc2cccs2)Cn2c(=O)ccc(=O)n21)S(=O)(=O)c1ccc(C)cc1,·,5.6µM*,3.5µM*,5µM*,3.5µM*,·
COC(=O)c1sc(NC(=O)COc2cccnc2[N+](=O)[O-])c(C(=O)OC)c1C,-82*,-1%,-11%,0%,i,?
Cc1nc2ccccn2c1C(=O)N/N=C/c1ccc([N+](=O)[O-])o1,-86*,-20%,·,-18%,?,?
O=c1cc(N2CCCCC2)c(-c2ccccc2)nn1Cc1ccccc1,19,?,-12%[11.3 µM],3%,·,6%
OC(COC(c1ccc(Cl)cc1)c1ccc(Cl)cc1)CN1CCN(c2ccccn2)CC1 (stereo not drawn),9,?,?,14µM*,i,-3%
O=C(Nc1ccc(N2CCN(C(=O)c3cccs3)CC2)c(Cl)c1)c1cccnc1,-2,-9%,22µM*,-21%,i,-1%
Cc1cccc(N2CCN(C(=O)C3CCN(C(=O)c4cc5sccc5n4C)CC3)CC2)c1C,·,11µM*,·,-12%,·,·
OCCn1cc(-c2cnc3nnn(Cc4ccc5ncccc5c4)c3n2)cn1,·,·,-11%,·,·,·
